Measured values reported in publication PMC8384837, “Expanding the binding specificity for RNA recognition by a PUF domain”.
Changes are numbered by the printed parent chain.

What was measured:
Test in all cases: yeast three-hybrid, YBZ-1, SC-Leu-His + 0.5 mM 3-AT, 4 days
Conditions in all cases: tags: N-Gal4 AD-HA kept; label: inside an RPR1-promoter hybrid RNA with tandem MS2 sites; ssRNA
PUM1 PUF domain R5-KRK = PUM1 PUF domain R5-KRK (Homo sapiens, UniProt Q14671 828-1176, C1007K;Q1011K)
How it was run: (§1)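 Each repeat of the Pumilio-1 PUF domain was randomized at its three base-contacting residues, and these libraries were co-expressed from a centromeric plasmid with matching RNA elements in strain YBZ-1. After four days on SC-Leu (input) or SC-Leu-His + 0.5 mM 3-AT (selection), the repeat regions were PCR-amplified and Illumina-sequenced. The interaction score compares variant frequency between input and selection as a log change, computed in log2 with a pseudocount of 1 for absent variants.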

PUM1 PUF domain R5-KVE = PUM1 PUF domain R5-KVE (Homo sapiens, UniProt Q14671 828-1176, C1007K;R1008V;Q1011E)
How it was run: as §1

PUM1 PUF domain R5-RST = PUM1 PUF domain R5-RST (Homo sapiens, UniProt Q14671 828-1176, C1007R;R1008S;Q1011T)
How it was run: as §1

PUM1 PUF domain R3-PFV = PUM1 PUF domain R3-PFV (Homo sapiens, UniProt Q14671 828-1176, C935P;R936F;Q939V)
How it was run: as §1

PUM1 PUF domain R3-SRF = PUM1 PUF domain R3-SRF (Homo sapiens, UniProt Q14671 828-1176, C935S;Q939F)
How it was run: as §1

PUM1 PUF domain R3-FYS = PUM1 PUF domain R3-FYS (Homo sapiens, UniProt Q14671 828-1176, C935F;R936Y;Q939S)
How it was run: as §1

PUM1 PUF domain R4-VPC = PUM1 PUF domain R4-VPC (Homo sapiens, UniProt Q14671 828-1176, N971V;H972P;Q975C)
How it was run: as §1

PUM1 PUF domain R2-NWP = PUM1 PUF domain R2-NWP (Homo sapiens, UniProt Q14671 828-1176, Y900W;Q903P)
How it was run: as §1

PUM1 PUF domain R8-KFY = PUM1 PUF domain R8-KFY (Homo sapiens, UniProt Q14671 828-1176, N1122K;Y1123F;Q1126Y)
How it was run: as §1

PUM1 PUF domain R4-WSH = PUM1 PUF domain R4-WSH (Homo sapiens, UniProt Q14671 828-1176, N971W;H972S;Q975H)
How it was run: as §1

PUM1 PUF domain R6-IFQ = molecular target: T1, PUM1 PUF domain R6-IFQ (Homo sapiens, UniProt Q14671 828-1176, N1043I;Y1044F)
T1 sequence: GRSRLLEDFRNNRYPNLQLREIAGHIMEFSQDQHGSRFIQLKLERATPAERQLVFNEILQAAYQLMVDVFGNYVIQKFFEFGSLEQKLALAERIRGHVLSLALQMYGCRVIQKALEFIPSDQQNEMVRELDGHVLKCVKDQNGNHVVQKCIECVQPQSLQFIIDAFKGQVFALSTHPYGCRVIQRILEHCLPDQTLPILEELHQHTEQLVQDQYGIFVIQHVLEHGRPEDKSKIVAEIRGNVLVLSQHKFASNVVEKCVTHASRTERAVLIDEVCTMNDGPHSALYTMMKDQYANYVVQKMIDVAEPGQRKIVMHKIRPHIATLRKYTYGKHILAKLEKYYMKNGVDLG
How it was run: as §1

PUM1 PUF domain R4-TPN = PUM1 PUF domain R4-TPN (Homo sapiens, UniProt Q14671 828-1176, N971T;H972P;Q975N)
How it was run: as §1

PUM1 PUF domain R8-MHK = PUM1 PUF domain R8-MHK (Homo sapiens, UniProt Q14671 828-1176, N1122M;Y1123H;Q1126K)
How it was run: as §1

PUM1 PUF domain R6-NWV = molecular target: T2, PUM1 PUF domain R6-NWV (Homo sapiens, UniProt Q14671 828-1176, Y1044W;Q1047V)
T2 sequence: T1 sequence with I216N, F217W, Q220V
How it was run: as §1

PUM1 PUF domain R5-DWW = PUM1 PUF domain R5-DWW (Homo sapiens, UniProt Q14671 828-1176, C1007D;R1008W;Q1011W)
How it was run: as §1

PUM1 PUF domain R1-TRR = PUM1 PUF domain R1-TRR (Homo sapiens, UniProt Q14671 828-1176, S863T;Q867R)
How it was run: as §1

PUM1 PUF domain R7-RAR = PUM1 PUF domain R7-RAR (Homo sapiens, UniProt Q14671 828-1176, S1079R;N1080A;E1083R)
How it was run: as §1

PUM1 PUF domain R4-WGM = PUM1 PUF domain R4-WGM (Homo sapiens, UniProt Q14671 828-1176, N971W;H972G;Q975M)
How it was run: as §1

PUM1 PUF domain R7-ISG = PUM1 PUF domain R7-ISG (Homo sapiens, UniProt Q14671 828-1176, S1079I;N1080S;E1083G)
How it was run: as §1

PUM1 PUF domain R2-RVT = PUM1 PUF domain R2-RVT (Homo sapiens, UniProt Q14671 828-1176, N899R;Y900V;Q903T)
How it was run: as §1

PUM1 PUF domain R4-TPN, sequence (Q14671 828-1176 N971T/H972P/Q975N): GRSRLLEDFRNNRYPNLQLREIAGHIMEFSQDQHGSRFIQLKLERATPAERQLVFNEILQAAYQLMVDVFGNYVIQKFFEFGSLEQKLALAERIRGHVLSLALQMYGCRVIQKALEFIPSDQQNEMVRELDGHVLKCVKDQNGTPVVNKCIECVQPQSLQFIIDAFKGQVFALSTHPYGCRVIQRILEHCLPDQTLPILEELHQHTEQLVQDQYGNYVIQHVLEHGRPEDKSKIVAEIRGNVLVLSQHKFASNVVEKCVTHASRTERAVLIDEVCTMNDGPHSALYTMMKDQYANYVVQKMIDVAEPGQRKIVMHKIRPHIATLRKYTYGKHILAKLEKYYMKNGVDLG

## GGCUAGAACUAGUGGAUCCCCCGGCGCCCGGCGGCUCGAGCCCGGGUAAGUGUCAAUAGUCUGCAUGCCGCCGGGCGCCAUGCCUGCAGGUCGACUCUAGAAAACAUG
PUM1 PUF domain R5-KRK
  binding signal: 3.89 log2 enrichment (interaction score)
PUM1 PUF domain R5-KVE
  binding signal: 2.24 log2 enrichment (interaction score)
PUM1 PUF domain R5-RST
  binding signal: 2.91 log2 enrichment (interaction score)

## GGCUAGAACUAGUGGAUCCCCCGGCGCCCGGCGGCUCGAGCCCGGGUAAGUGUAAAUAGUCUGCAUGCCGCCGGGCGCCAUGCCUGCAGGUCGACUCUAGAAAACAUG
PUM1 PUF domain R3-PFV
  binding signal: 3.44 log2 enrichment (interaction score)
PUM1 PUF domain R3-SRF
  binding signal: 2.58 log2 enrichment (interaction score)
PUM1 PUF domain R3-FYS
  binding signal: 3.03 log2 enrichment (interaction score)
PUM1 PUF domain R4-VPC
  binding signal: 2.65 log2 enrichment (interaction score)
PUM1 PUF domain R2-NWP
  binding signal: 4.83 log2 enrichment (interaction score)
PUM1 PUF domain R8-KFY
  binding signal: 2.5 log2 enrichment (interaction score)
PUM1 PUF domain R4-WSH
  binding signal: 1.11 log2 enrichment (interaction score)
PUM1 PUF domain R6-IFQ
  binding signal: 3.62 log2 enrichment (interaction score)
PUM1 PUF domain R4-TPN
  binding signal: 5.21 log2 enrichment (interaction score)
PUM1 PUF domain R8-MHK
  binding signal: 2.63 log2 enrichment (interaction score)

## GGCUAGAACUAGUGGAUCCCCCGGCGCCCGGCGGCUCGAGCCCGGGUAAGUGAAAAUAGUCUGCAUGCCGCCGGGCGCCAUGCCUGCAGGUCGACUCUAGAAAACAUG
PUM1 PUF domain R6-NWV
  binding signal: 3.35 log2 enrichment (interaction score)

## GGCUAGAACUAGUGGAUCCCCCGGCGCCCGGCGGCUCGAGCCCGGGUAAGUGUGAAUAGUCUGCAUGCCGCCGGGCGCCAUGCCUGCAGGUCGACUCUAGAAAACAUG
PUM1 PUF domain R5-DWW
  binding signal: 5.08 log2 enrichment (interaction score)

## GGCUAGAACUAGUGGAUCCCCCGGCGCCCGGCGGCUCGAGCCCGGGUAAGCGUAAAUAGUCUGCAUGCCGCCGGGCGCCAUGCCUGCAGGUCGACUCUAGAAAACAUG
PUM1 PUF domain R8-KFY
  binding signal: 2.74 log2 enrichment (interaction score)

## GGCUAGAACUAGUGGAUCCCCCGGCGCCCGGCGGCUCGAGCCCGGGUAAGUGUACAUAGUCUGCAUGCCGCCGGGCGCCAUGCCUGCAGGUCGACUCUAGAAAACAUG
PUM1 PUF domain R4-VPC
  binding signal: 3.7 log2 enrichment (interaction score)
PUM1 PUF domain R4-TPN
  binding signal: 4.27 log2 enrichment (interaction score)

## GGCUAGAACUAGUGGAUCCCCCGGCGCCCGGCGGCUCGAGCCCGGGUAAGUGUAAAUCGUCUGCAUGCCGCCGGGCGCCAUGCCUGCAGGUCGACUCUAGAAAACAUG
PUM1 PUF domain R1-TRR
  binding signal: 4.23 log2 enrichment (interaction score)

## GGCUAGAACUAGUGGAUCCCCCGGCGCCCGGCGGCUCGAGCCCGGGUAAGUGUUAAUAGUCUGCAUGCCGCCGGGCGCCAUGCCUGCAGGUCGACUCUAGAAAACAUG
PUM1 PUF domain R5-KRK
  binding signal: 2.98 log2 enrichment (interaction score)

## GGCUAGAACUAGUGGAUCCCCCGGCGCCCGGCGGCUCGAGCCCGGGUAAGUGUAAAUUGUCUGCAUGCCGCCGGGCGCCAUGCCUGCAGGUCGACUCUAGAAAACAUG
PUM1 PUF domain R1-TRR
  binding signal: 3.12 log2 enrichment (interaction score)

## GGCUAGAACUAGUGGAUCCCCCGGCGCCCGGCGGCUCGAGCCCGGGUAAGUCUAAAUAGUCUGCAUGCCGCCGGGCGCCAUGCCUGCAGGUCGACUCUAGAAAACAUG
PUM1 PUF domain R7-RAR
  binding signal: 1.83 log2 enrichment (interaction score)

## GGCUAGAACUAGUGGAUCCCCCGGCGCCCGGCGGCUCGAGCCCGGGUAAGUGUAUAUAGUCUGCAUGCCGCCGGGCGCCAUGCCUGCAGGUCGACUCUAGAAAACAUG
PUM1 PUF domain R4-WGM
  binding signal: 2.85 log2 enrichment (interaction score)
PUM1 PUF domain R4-WSH
  binding signal: 4.36 log2 enrichment (interaction score)
PUM1 PUF domain R4-TPN
  binding signal: 3.42 log2 enrichment (interaction score)

## GGCUAGAACUAGUGGAUCCCCCGGCGCCCGGCGGCUCGAGCCCGGGUAAGUGUAAUUAGUCUGCAUGCCGCCGGGCGCCAUGCCUGCAGGUCGACUCUAGAAAACAUG
PUM1 PUF domain R3-PFV
  binding signal: 2.52 log2 enrichment (interaction score)

## GGCUAGAACUAGUGGAUCCCCCGGCGCCCGGCGGCUCGAGCCCGGGUAAGUUUAAAUAGUCUGCAUGCCGCCGGGCGCCAUGCCUGCAGGUCGACUCUAGAAAACAUG
PUM1 PUF domain R7-ISG
  binding signal: 5.55 log2 enrichment (interaction score)
PUM1 PUF domain R7-RAR
  binding signal: 4.56 log2 enrichment (interaction score)

## GGCUAGAACUAGUGGAUCCCCCGGCGCCCGGCGGCUCGAGCCCGGGUAAGUGUAAAGAGUCUGCAUGCCGCCGGGCGCCAUGCCUGCAGGUCGACUCUAGAAAACAUG
PUM1 PUF domain R2-RVT
  binding signal: 2.17 log2 enrichment (interaction score)
